The whole screen tested about 360,000 compounds, of which about 350 (0.097%) were called active. Cut-off read from the data, not from the text of the source: active = inhibition above about 16% (passing the limit was not always enough); inconclusive = no clear call, values can overlap the other calls; inactive = below that. The sample as a whole holds a higher share of actives than the screen did.

The subject of this assay is UDP-N-acetylbacillosamine N-acetyltransferase PglD (Campylobacter jejuni). In words: C. jejuni PglD acetyltransferase inhibitors, primary screen, biochemical, DTNB colorimetric, single point (AID 602405). The conditions noted are these: purified PglD enzyme, DTNB colorimetric CoA detection; at 12.5 µM; active compounds read high.
Regarding `CCCNC(=O)C[C@@H]1C[C@@H]2c3cc(N(C)C)ccc3O[C@@H]2[C@H](CO)O1`, the inhibition (as a rule, the relative decrease from the control value, in per cent) was -5.6% (inactive). In the case of `COc1ccc(CN(C)C[C@@H]2OCCCC[C@H](C)Oc3ccc(NS(C)(=O)=O)cc3C(=O)N([C@@H](C)CO)C[C@H]2C)cc1` it was -1.59% (inactive); in that of `C[C@H]1CCCCO[C@H](CN(C)C(=O)CCC(F)(F)F)[C@@H](C)CN([C@@H](C)CO)C(=O)c2cc(NC(=O)Nc3ccc4c(c3)OCO4)ccc2O1`, 0.932% (inactive). For the molecule `O=C(CNC(=O)c1ccco1)NNC(=O)c1ccc(Br)cc1`, the inhibition is 2.58% (inactive).

Turning to `C[C@H]1CN([C@@H](C)CO)C(=O)c2cc(NC(=O)Cn3cnnn3)ccc2O[C@H]1CN(C)S(C)(=O)=O`, the inhibition is -4.84% (inactive). In the case of `C/C=C/c1ccc2c(c1)O[C@H](CN(C)C(C)=O)[C@H](C)CN([C@H](C)CO)S2(=O)=O`, the inhibition was -0.698% (inactive). With `Cc1noc(C)c1S(=O)(=O)Nc1ccc2c(c1)CC(=O)N([C@@H](C)CO)C[C@@H](C)[C@H](CN(C)C)O2`, the inhibition was -1.66% (inactive). In the case of `COCC#Cc1ccc2c(c1)O[C@@H](CN(C)C(C)=O)[C@H](C)CN([C@H](C)CO)S2(=O)=O`, the inhibition was 2.69% (inactive). `Cc1ccc(C2=C/C(=C\c3cccnc3)C(=O)O2)cc1`: the inhibition was 49.3% (active).

As to `C[C@@H]1CCCCO[C@H](CN(C)Cc2ccc(C(F)(F)F)cc2)[C@@H](C)CN([C@@H](C)CO)C(=O)c2cc(NC(=O)c3ccncc3)ccc2O1`, the inhibition was 3.05% (inactive).

On to `COc1ccc(NC(=O)C2=NNC(=O)CC2)cc1S(=O)(=O)N1CCCCC1`, for which the inhibition is 25.4% (active).

On to `CC(C)C#Cc1ccc([C@@H]2[C@@H](CO)N3CCCCN(C(=O)c4ccc5c(c4)OCO5)C[C@H]23)cc1`, for which the inhibition is -1.45% (inactive).

With `Cc1ccc(S(=O)(=O)NCC[C@H]2CC[C@H](NC(=O)c3ccccn3)[C@@H](CO)O2)cc1`, the inhibition is 1.02% (inactive).

In the case of `CO[C@@H]1CC[C@@H]2CCOc3ccc(C#N)cc3C(=O)N(C)C[C@@H](OC)[C@@H](C)C(=O)N(C)C[C@H]1O2`, the inhibition is 2.01% (inactive). Consider `CC(C)(C)c1ccc(CN2C(=O)c3ccccc3S2(=O)=O)cc1`, for which the inhibition was 41.7% (active).

As to `CCCC(=O)Nc1ccc2c(c1)C(=O)N(C)[C@H]1CC[C@@H](CC(=O)NCc3cccc(F)c3)O[C@H]1CO2`, the inhibition is 0.49% (inactive). Turning to `COc1ccccc1-c1cnc2c(c1)C(=O)N([C@@H](C)CO)C[C@@H](C)[C@H](CN(C)Cc1cccnc1)O2`, the inhibition was 1.03% (inactive). Then `C[C@H]1CN([C@@H](C)CO)C(=O)c2cc(/C=C/c3ccccc3)cnc2O[C@@H]1CN(C)C(=O)NC1CCCCC1`, with 4.19% (inactive); and `COCC#Cc1cnc2c(c1)C(=O)N([C@@H](C)CO)C[C@@H](C)[C@H](CN(C)C(=O)C1CCOCC1)O2`, with 4.25% (inactive). For the molecule `CCNC(=O)Nc1ccc2c(c1)C(=O)N(C)[C@@H]1CC[C@H](CC(=O)NC3CCCCC3)O[C@H]1CO2`, the inhibition is 1.07% (inactive).

For the molecule `COc1ccccc1CNC(=O)C[C@@H]1CC[C@@H]2[C@@H](COc3ccc(NC(=O)Nc4ccc(F)c(F)c4)cc3C(=O)N2C)O1`, the inhibition was 0.834% (inactive). Turning to `O=C(c1ccc(F)cc1)N1CCCCN2[C@@H](CO)[C@H](c3ccc(-c4ccccc4)cc3)[C@@H]2C1`, the inhibition is 1.69% (inactive). In the case of `CCC(=O)N1C[C@@H](C)[C@H](OC)CN(C)C(=O)c2ccc(NC(=O)NC(C)C)cc2OC[C@H]1C` it was -4.33% (inactive); in that of `CO[C@@H]1CN(C)C(=O)c2cc(NC(=O)C3CC3)ccc2OC[C@H](C)N(Cc2ccc(F)cc2)C[C@@H]1C`, -0.858% (inactive); in that of `O=C(COc1ccc(Br)cc1)OCC(=O)c1ccc[nH]1`, 0.716% (inactive).

Consider `CC(C)CCC(C)NC(=O)c1ccc2nccnc2c1` (stereo not given), for which the inhibition is -0.116% (inactive). In the case of `C[C@H](CO)N1C[C@H](C)[C@H](CN(C)C(=O)Nc2ccc(C(F)(F)F)cc2)Oc2ccc(N(C)C)cc2CC1=O` it was 1.24% (inactive); in that of `CN(C)C(=O)c1cccc(-c2ccc3c(c2)[C@@H]2[C@@H](CCN2Cc2nccs2)[C@@H](CO)N3)c1`, 0.288% (inactive); in that of `CC(C)C#Cc1ccc([C@@H]2[C@H]3CN(C(=O)NC(C)C)CCCCN3[C@H]2CO)cc1`, 1.97% (inactive). In the case of `O=C(Nc1ccc(Sc2ccc(Br)cc2)cc1)c1ccco1` it was 20.2% (active). Then `CCCNC(=O)N1C[C@@H](O)COC[C@@H]2O[C@@H](CC(=O)O)CC[C@H]21`, with -1.59% (inactive); and `O=C(NCCS(=O)(=O)NCc1ccc(Cl)cc1)c1ccccc1`, with 0.839% (inactive); and `CO[C@@H]1CN(C)C(=O)c2ccc(NC(=O)c3ccc(F)cc3)cc2OC[C@H](C)N(C(=O)c2ccc(F)cc2)C[C@@H]1C`, with -1.94% (inactive). Take `COc1ccc(NC(=O)N(C)C[C@H]2OCCCC[C@@H](C)Oc3ccc(NC(=O)NC4CCCCC4)cc3C(=O)N([C@@H](C)CO)C[C@H]2C)cc1`: the inhibition was 4.17% (inactive).

Turning to `CCCC#Cc1ccc([C@H]2[C@@H](CO)N(C(=O)C3CC3)[C@H]2C#N)cc1`, the inhibition is 0.491% (inactive). Then `Cc1noc(C)c1S(=O)(=O)Nc1ccc2c(c1)C(=O)N([C@@H](C)CO)C[C@@H](C)[C@H](CN(C)Cc1ccc(-c3ccccc3)cc1)O2`, with -0.726% (inactive).

Regarding `C[C@H](CO)N1C[C@H](C)[C@H](CN(C)Cc2ccccc2)Oc2ccc(NC(=O)Cc3ccccc3)cc2C1=O`, the inhibition was -3.27% (inactive). For the molecule `CC(C)C(=O)Nc1ccc2c(c1)C(=O)N(C)[C@@H]1CC[C@@H](CC(=O)NCCc3ccccc3)O[C@H]1CO2`, the inhibition was -3.51% (inactive). Then `C[C@@H]1CN([C@@H](C)CO)C(=O)c2cc(NS(C)(=O)=O)ccc2O[C@@H](C)CCCCO[C@@H]1CN(C)C(=O)c1ccccc1`, with 2.15% (inactive); and `O=C(N[C@H]1C=C[C@@H](CC(=O)N2CCN(c3ccccc3)CC2)O[C@@H]1CO)c1ccncc1`, with 1.58% (inactive).

For the molecule `O=C(C[C@@H]1CC[C@H](NC(=O)C2CC2)[C@H](CO)O1)NCc1ccccc1Cl`, the inhibition is -4.45% (inactive). Then `CC(C)NC(=O)Nc1ccc2c(c1)C(=O)N([C@H](C)CO)C[C@@H](C)[C@@H](CN(C)S(=O)(=O)c1ccc(Cl)cc1)OCCCC[C@H](C)O2`, with 1.05% (inactive); and `CCC(=O)Nc1ccc2c(c1)C(=O)N(C)C[C@@H](OC)[C@H](C)CN(Cc1ccccc1C(=O)O)[C@@H](C)CO2`, with 1.3% (inactive). In the case of `Cc1noc(C)c1NC(=O)N(C)C[C@@H]1Oc2ccc(NC(=O)Nc3ccc4c(c3)OCO4)cc2C(=O)N([C@H](C)CO)C[C@H]1C`, the inhibition was -1.03% (inactive).

These data come from PubChem BioAssay AID602405 (Broad Institute, 2012).
